Results from ChEMBL document CHEMBL1201862, “PubChem BioAssay data set” (2004).

assay: M. tuberculosis growth inhibition, dose response, 7H9 media, purified and synthesized compounds, set 6 (AID 504897); type: functional; call rule not given here

SMILES | IC90
COC(=O)c1ccc(CNc2c(N3CCCC3)c(=O)c2=O)cc1 | > 100 µM (active)
Cc1[nH]c2ccccc2c1C(=O)COC(=O)c1ccc([N+](=O)[O-])s1 | > 67.8 µM (active)
O=C(CSc1ccccn1)NC1CCCCC1 | > 100 µM (active)
CCCc1cc(C(N)=S)ccn1 | > 100 µM (active)
NC(=O)c1cnccn1 | > 100 µM (active)
